# Data taken from the supplement of paper PMC9135407.
# Values joined by “and” are separate entries in the source; they are usually repeats but may differ in a detail not shown here. Equal values may be shown once. Where a name gives a salt, the structure may show the parent alone. The whole screen tested about 5,800 compounds, of which about 620 (11%) showed activity. The full list was thinned out, with actives kept by preference. Values without a mark were called inactive.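 Rule for the calls: active = score above a cut-off or among the top three wells of a plate; in these data no inactive exceeds 0.85.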
# Test system: primary human hepatic stellate cells (donor 1)
# Assay: scaled lipid accumulation score (0 = DMSO-like, 1 = nortriptyline-like); higher = stronger HSC inactivation (lipid re-accumulation), active = hit call of the paper
# Details: 48 h
# [1] = library stock concentration: 1 mM
# [2] = library stock concentration: 10 mM
# [3] = library stock concentration: 80 uM
# [4] = library stock concentration: 400 uM
# [5] = library stock concentration: 2 mM
# [6] = library stock concentration: 3.33 mM
compound,measurement,setting,value
"CCCCC(C)(C)[C@H](O)/C=C/[C@H]1CCC(=O)[C@@H]1C/C=C\CCCC(=O)O [11-deoxy-16,16-dimethyl Prostaglandin E2]",scaled lipid accumulation score,[1],0.098
CN1CCN(CC/C=C2/c3ccccc3Sc3ccc(S(=O)(=O)N(C)C)cc32)CC1,scaled lipid accumulation score,[2],0.722
CN1CCN(CCCN2c3ccccc3Sc3ccc(S(=O)(=O)N(C)C)cc32)CC1 [Thioproperazine dimesylate],scaled lipid accumulation score,,0.733
CN1CCN(CC/C=C2/c3ccccc3Sc3ccc(S(=O)(=O)N(C)C)cc32)CC1 [Thiothixene],scaled lipid accumulation score,[2],0.435
Cl.OCCN1CCN(CC/C=C2/c3ccccc3Sc3ccc(Cl)cc32)CC1 [Zuclopenthixol hydrochloride],scaled lipid accumulation score,,0.995 (active)
Cl.Cl.OCCN1CCN(CC/C=C2/c3ccccc3Sc3ccc(C(F)(F)F)cc32)CC1 [cis-(Z)-Flupenthixol dihydrochloride],scaled lipid accumulation score,[2],1.01 (active)
CN1CCN(CC/C=C2\c3ccccc3Sc3ccc(S(=O)(=O)N(C)C)cc32)CC1 [Thiothixene],scaled lipid accumulation score,library stock concentration: 4.5 mM,0.856 (active)
CCCCC[C@H](O)C/C=C1/C(=O)C=C[C@@H]1C/C=C\CCCC(=O)O [D12-Prostaglandin J2],scaled lipid accumulation score,[1],≤ -0.021
CC(=N)NCc1cccc(CN)c1 [1400W dihydrochloride],scaled lipid accumulation score,[2],≤ -0.006
Cc1oc(S(=O)(=O)N2CCCCC2)cc1NC(=O)Nc1ccccc1,scaled lipid accumulation score,[1],≤ 0
Cc1cc(/N=N/c2cc(S(=O)(=O)O)c(C)cc2C)c(N)cc1O [Ischemin],scaled lipid accumulation score,[3],≤ 0
same,scaled lipid accumulation score,[4],≤ 0
same,scaled lipid accumulation score,[5],≤ 0
same,scaled lipid accumulation score,[2],≤ 0
COC(=O)CC(NC(=O)C(C)NC(=O)C(NC(=O)OCc1ccccc1)C(C)C)C(=O)CF (configuration not stated),scaled lipid accumulation score,[6],≤ 0
same,scaled lipid accumulation score,[2],0.101
Cc1cc(C)c(S(=O)(=O)Nc2ccccc2C(F)(F)F)c(C)c1,scaled lipid accumulation score,[2],0.002
CC/C=C\C/C=C\C/C=C\C/C=C\C/C=C\CCCC(=O)O [Eicosapentaenoic acid (20:5 n-3)],scaled lipid accumulation score,[1],0.009
CC/C=C\C/C=C\C/C=C\C/C=C\C/C=C\CCCC(=O)O [Eicosapentaenoic Acid],scaled lipid accumulation score,[1],0.001
CCCC[C@H](CCC(=O)O)NC(=O)CCCCCCc1ccccc1,scaled lipid accumulation score,[1],≤ 0
CCCCCCCCCCCCCCCC(=O)OCC(COP(=O)(O)O)OC(=O)CCCCCCCCCCCCCCC (configuration not stated) [Dipalmitoylphosphatidic acid],scaled lipid accumulation score,[1],≤ -0.021
CC1(C)CCC(c2ccc(Cl)cc2)=C(CN2CCN(c3ccc(C(=O)NS(=O)(=O)c4ccc(N[C@H](CCN5CCOCC5)CSc5ccccc5)c(S(=O)(=O)C(F)(F)F)c4)cc3)CC2)C1 [ABT-263 (Navitoclax)],scaled lipid accumulation score,[6],0.024
same,scaled lipid accumulation score,[2],0.048
Cc1cnc(Nc2ccc(F)cc2Cl)nc1-c1c[nH]c(C(=O)N[C@H](CO)c2cccc(Cl)c2)c1,scaled lipid accumulation score,[3],≤ -0.001
same,scaled lipid accumulation score,[4],≤ -0.001
same,scaled lipid accumulation score,[5],≤ -0.001
same,scaled lipid accumulation score,[2],≤ -0.001
CC(C)c1cc(-c2n[nH]c(=O)n2-c2ccc3c(ccn3C)c2)c(O)cc1O [Ganetespib] [listing 1 of 2 here],scaled lipid accumulation score,[5],0.915 (active)
same,scaled lipid accumulation score,[2],0.885 (active)
CC(C)c1cc(-c2n[nH]c(=O)n2-c2ccc3c(ccn3C)c2)c(O)cc1O [Ganetespib] [listing 2 of 2 here],scaled lipid accumulation score,[3],0.602
same,scaled lipid accumulation score,[4],0.802
CC(C)c1cc(-c2n[nH]c(=O)n2-c2ccc3c(ccn3C)c2)c(O)cc1O [Ganetespib (STA-9090)],scaled lipid accumulation score,[6],0.691
same,scaled lipid accumulation score,[2],0.649
Cc1cc(NC(=O)Nc2ccc3c(ccn3C)c2)sn1,scaled lipid accumulation score,[2],0.129
CCCCCCCCCCCCCCP(=O)(O)O [Tetradecyl Phosphonate],scaled lipid accumulation score,[1],≤ 0
CN(C)C(=O)[C@H](O)[C@H](Cc1ccccc1)NC(=O)c1cc2cc(Cl)ccc2[nH]1,scaled lipid accumulation score,[6],0.007
same,scaled lipid accumulation score,[2],≤ 0 and 0.127
C[C@@H]1CN(CCCn2c3ccccc3c3ccccc32)C[C@H](C)N1.Cl.Cl [Rimcazole dihydrochloride],scaled lipid accumulation score,[2],1.34 (active)
COc1ccccc1C1(O)CCN(CCCn2c3ccccc3c3ccccc32)CC1 [NNC 05-2090 hydrochloride],scaled lipid accumulation score,[2],0.491
Cc1ccc2c(=O)c3ccccc3n(CCCN)c2c1C,scaled lipid accumulation score,[2],0.501
O=c1[nH]c2ccccc2n1CCCN1CCN(C(c2ccccc2)c2ccccc2)CC1 [Oxatomide],scaled lipid accumulation score,library stock concentration: 4.7 mM,0.191
CCCCCCCCNC(=O)Cc1c(C)n(C(=O)c2ccc(Cl)cc2)c2ccc(OC)cc12 [Indomethacin N-octyl amide],scaled lipid accumulation score,[1],≤ 0
O=C(O)/C=C/CCCCCCCCC(=O)O [Traumatic Acid],scaled lipid accumulation score,[1],≤ 0
O=C1Nc2ccc(I)cc2C1=Cc1cc(Br)c(O)c(Br)c1,scaled lipid accumulation score,[6],≤ 0
same,scaled lipid accumulation score,[2],0.083
CCCCCCCC(=O)CC[C@@H]1[C@@H](C/C=C\CCCC(=O)O)[C@@H](O)C[C@H]1O [Unoprostone],scaled lipid accumulation score,[1],≤ 0
O=C(O)CCC/C=C\C[C@@H]1[C@@H](/C=C/C(=O)COc2cccc(C(F)(F)F)c2)[C@H](O)C[C@@H]1O [15-keto Fluprostenol],scaled lipid accumulation score,[1],≤ 0
COc1ccc(-n2nc(C(N)=O)c3c2C(=O)N(c2ccc(N4CCCCC4=O)cc2)CC3)cc1 [Apixaban],scaled lipid accumulation score,[6],≤ 0
same,scaled lipid accumulation score,[2],≤ 0
O=c1onc2cnc3ccccc3n12,scaled lipid accumulation score,[2],1.01 (active)
CC(C)CCC[C@@H](C)[C@H]1CC[C@H]2[C@@H]3CC(=O)[C@@]4(O)C[C@@H](O)CC[C@]4(C)[C@H]3CC[C@]12C [5.alpha.-hydroxy-6-keto Cholesterol],scaled lipid accumulation score,[1],≤ 0
O=c1c(-c2ccccc2)c1-c1ccccc1 [diphenylcyclopropenone],scaled lipid accumulation score,[2],1.25 (active)
O=C(O)c1ccccc1 [Benzoic Acid],scaled lipid accumulation score,[6],≤ 0
same,scaled lipid accumulation score,[2],0.005
O=C(O)c1ccccc1 [Benzoic acid],scaled lipid accumulation score,library stock concentration: 16.4 mM,≤ 0
O=c1c2ccccc2oc2ccccc12 [Xanthone],scaled lipid accumulation score,[6],≤ 0
same,scaled lipid accumulation score,[2],≤ 0
"Cc1ccccc1N1CCN(S(=O)(=O)C[C@]23CC[C@H](C[C@@H]2NC(=O)[C@@H](N)CCS(C)(=O)=O)C3(C)C)CC1 [L-368,899 hydrochloride]",scaled lipid accumulation score,[2],0.107
"O=P(O)(O)OC1[C@H](OP(=O)(O)O)[C@H](O)C(O)[C@H](O)[C@H]1OP(=O)(O)O (stereo partly drawn) [D-myo-Inositol-1,2,6-triphosphate (sodium salt)]",scaled lipid accumulation score,[1],0.004
CCNC(=O)c1[nH]nc(-c2cc(Cl)c(O)cc2O)c1-c1ccc(OC)cc1,scaled lipid accumulation score,[6],0.6
CCNC(=O)C1=C(c2ccc(OC)cc2)C(=C2C=C(Cl)C(O)=CC2=O)NN1,scaled lipid accumulation score,[2],0.897 (active)
N=C(N)SCCC[C@H](N)C(=O)O [Thioarginine (hydrobromide)],scaled lipid accumulation score,[1],≤ 0
NCC(O)CC(=O)O (configuration not stated) [Aminohydroxybutyric acid],scaled lipid accumulation score,[2],0.017
CN1CCN(c2ccc(OC(F)(F)F)c(Nc3ncc4c(n3)-c3c(c(C(N)=O)nn3CCO)CC4)c2)CC1 [listing 1 of 2 here],scaled lipid accumulation score,[2],0.879 (active)
CNC(=O)c1nn(C)c2c1C(C)(C)Cc1cnc(Nc3ccc(N4CCN(C)CC4)cc3)nc1-2,scaled lipid accumulation score,[6],0.148
same,scaled lipid accumulation score,[2],≤ 0
CN1CCN(c2ccc(OC(F)(F)F)c(Nc3ncc4c(n3)-c3c(c(C(N)=O)nn3CCO)CC4)c2)CC1 [listing 2 of 2 here],scaled lipid accumulation score,[3],≤ 0
same,scaled lipid accumulation score,[4],≤ 0
same,scaled lipid accumulation score,[5],0.15
same,scaled lipid accumulation score,[6],≤ -0.009
same,scaled lipid accumulation score,[2],0.668
COc1cc(Br)c(S(=O)(=O)Nc2ccc(Cl)c(O[C@@H]3CCN(C)C3)c2)cc1OC,scaled lipid accumulation score,[2],0.116
COc1cc2c(cc1OC)[C@@H]1C(=O)c3ccc4c(c3O[C@@H]1CO2)C=CC(C)(C)O4 [Deguelin(-)],scaled lipid accumulation score,[2],≤ 0
CCCCCCCCCCCCC/C=C/[C@@H](O)[C@H](CO)NC(=O)CCCCCCC [C8 Ceramide],scaled lipid accumulation score,[1],≤ -0.021
CCCCCCCCCCCCC/C=C/[C@@H](O)[C@H](CO)NC(=O)CCCCCCC [C-8 Ceramide],scaled lipid accumulation score,[1],≤ 0
CCOC(=O)[C@@H](C)Oc1cccc2c(=O)n(CC(=O)Nc3ccc4c(c3)OCCO4)ccc12,scaled lipid accumulation score,[2],0.249
CN(C)CCCNC(=O)[C@@H]1C[C@H](CN2CCOCC2)CN(Cc2ccc3ccccc3c2)C1,scaled lipid accumulation score,[2],0.993 (active)
O=C(NCCCNc1nc(Nc2cccc(CN3CCOCC3)c2)ncc1C1CC1)C1CCC1,scaled lipid accumulation score,[3],≤ 0
same,scaled lipid accumulation score,[4],0.064
same,scaled lipid accumulation score,[5],0.072
same,scaled lipid accumulation score,[2],0.406
COc1ccccc1OCCNCC(O)COc1cccc2[nH]c3ccccc3c12 (configuration not stated) [Carvedilol] [listing 1 of 5 here],scaled lipid accumulation score,[2],1.57 (active)
CC(C)NCC(O)COc1cccc2[nH]ccc12 (configuration not stated),scaled lipid accumulation score,[2],≤ 0
COc1ccccc1OCCNCC(O)COc1cccc2[nH]c3ccccc3c12 (configuration not stated) [Carvedilol] [listing 2 of 5 here],scaled lipid accumulation score,[6],≤ 0
same,scaled lipid accumulation score,library stock concentration: 4.9 mM,0.302 and 0.4
CC(C)NCC(O)COc1cccc2[nH]ccc12 (configuration not stated) [Pindolol],scaled lipid accumulation score,,≤ 0
same,scaled lipid accumulation score,library stock concentration: 8.1 mM,≤ -0.006 and 0.131
same,scaled lipid accumulation score,[2],≤ 0 and ≤ -0.055 and 0.071
COc1ccccc1OCCNCC(O)COc1cccc2[nH]c3ccccc3c12 (configuration not stated) [Carvedilol] [listing 3 of 5 here],scaled lipid accumulation score,[2],1.1 (active)
COc1ccccc1OCCNCC(O)COc1cccc2[nH]c3ccccc3c12 (configuration not stated) [Carvedilol] [listing 4 of 5 here],scaled lipid accumulation score,[2],1.18 (active)
CC(C)NC[C@H](O)COc1cccc2[nH]ccc12 [(S)-(-)-Pindolol],scaled lipid accumulation score,[2],0.001
CC(C)(C)NCC(O)COc1cccc2[nH]c(=O)[nH]c12 (configuration not stated),scaled lipid accumulation score,[2],≤ -0.047
COc1ccccc1OCCNCC(O)COc1cccc2[nH]c3ccccc3c12 (configuration not stated) [Carvedilol tartrate],scaled lipid accumulation score,[2],0.276
COc1ccccc1OCCNCC(O)COc1cccc2[nH]c3ccccc3c12 (configuration not stated) [Carvedilol] [listing 5 of 5 here],scaled lipid accumulation score,[2],0.936 (active)
COc1ccccc1OCC(O)COC(N)=O (configuration not stated) [Methocarbamol],scaled lipid accumulation score,,≤ 0
same,scaled lipid accumulation score,[6],≤ 0
same,scaled lipid accumulation score,library stock concentration: 8.3 mM,≤ -0.001
same,scaled lipid accumulation score,[2],≤ 0
CC(C)NC[C@H](O)COc1cccc2[nH]ccc12 [S(-)-Pindolol],scaled lipid accumulation score,[2],≤ -0.07
COc1ccccc1OCC(O)CO (configuration not stated) [Guaifenesin],scaled lipid accumulation score,,≤ 0
same,scaled lipid accumulation score,[6],≤ 0
same,scaled lipid accumulation score,[2],0.084 and ≤ 0
